Results filed as inconclusive are left out. Entries that show only a call come without a potency. Active and inactive are the calls of the source. Calls follow the shape of the dose curve; as a rule, active = well fitted inhibition curve with a large enough effect; inconclusive = small, poorly fitted or top-dose-only effect, or effect the other way; inactive = flat fitted curve, though single readings scatter.

In PubChem BioAssay (NCATS) one finds Potency data, which are given here for 40 compounds.
Potency is read from the fitted curve at half-maximal effect.

This test is described as follows: Quantitative high throughput screen for delayed death inhibitors of the malarial parasite plastid, 48 hour incubation (AID 488752). Also: nearly all actives have a fitted effect of over 65% in size. The settings on record: Plasmodium falciparum growth; series mostly up to 28.7 µM. The text has this:
NIH Molecular Libraries Probe Production Network [MLPCN]
NIH Chemical Genomics Center [NCGC]
Assay Provider: David Fidock and Eric Ekland, Columbia University
The goal of this screen is to discover new antimalarial compounds that act by inhibiting the development of the apicoplast in the malarial parasite Plasmodium falciparum. The biochemical processes that make this organelle essential for erythrocytic stage parasites are not well understood. However, antibiotics, such as azithromycin and tetracycline, which target the apicoplast translational machinery, have a potent antimalarial effect.
We have developed a cell-based assay that measures parasite growth based on the expression of an integrated copy of a firefly luciferase reporter. To detect small molecules that cause this 'delayed death' phenotype, erythrocytes infected with the luciferase-expressing parasites were incubated with compounds for either one or two generations, corresponding to 48 and 96 hours, respectively. Compounds that inhibit parasite growth in the second generation, but not the first, should be enriched in antimalarials that target the apicoplast. Growth inhibition is detected by a decrease in luciferase activity
Four microliters of culture medium (RPMI 1640 with 0.5% w/v Albumax (GIBCO), 24 mM sodium bicarbonate and 10 ug/mL gentamycin) were dispensed by a Multi-drop Combi into white solid 1536-well plates (Grenier) and 23 nL compound was added by a pin tool. Four microliters of infected erythrocytes (2% hematocrit, 0.1% parasitemia final concentration) in culture medium were dispensed and the plates incubated for 48 hours at 37 C in 5% CO2. Two microliters of luciferase detection reagent was added and luminescence was detected by a ViewLux (PerkinElmer) reader
Regarding `N[C@H](C(=O)O)[C@H]1C[C@@H]1C(=O)O`, the Potency entry was “inactive”.
Under `CN1CCC2(CCN3CCc4c(oc5ccccc45)C3C2)N(C)C1=O` (stereo not given) stands “inactive”.
Under `CC(=O)/C(C)=N/O` stands “inactive”; under `CCCC(=O)NCCc1c2n(c3ccc(OC)cc13)CCCc1ccccc1-2`, “inactive”.
Under `COc1ccccc1N1CCN(CCCCN2C(=O)c3ccccc3C2=O)CC1` stands “inactive”.
As to `[Li+]`, the Potency entry was “inactive”.
Under `N[C@H](C(=O)O)[C@H](O)C(=O)O` stands “inactive”; under `Cc1ccc2c(c1)C(N1CCN(C)CC1)=Nc1cccnc1N2`, “inactive”.
Under `COc1cc(CNC(=O)CCCCCCC(C)C)ccc1O` stands “inactive”.
For `C=CC1(C)CC(=O)C2(O)C(C)(O1)C(OC(C)=O)C(O)C1C(C)(C)CCC(O)C12C` (stereo not given), the Potency result is “inactive”.
With `Cc1ccc([N+](=O)[O-])cc1S(=O)(=O)N(C)C` the entry was “inactive”; with `NC(=O)c1ccccc1`, “inactive”; with `O=C(N[C@@H](Cc1ccccc1)C(=O)CCl)OCc1ccccc1`, “inactive”.
With `CC(=O)NNC(=O)N1Cc2ccccc2Oc2ccc(Cl)cc21` the entry was “inactive”.
For the compound `Cn1c(=O)c2[nH]c(-c3ccc(S(=O)(=O)O)cc3)nc2n(C)c1=O`, the Potency result was “inactive”.
With `CSC(=N)N` the entry was “inactive”; with `NC(C(=O)N[C@@H]1C(=O)N2C(C(=O)O)=C(Cl)CS[C@H]12)c1ccccc1` (stereo not given in full), “inactive”.
`Oc1cc2c(cc1O)C(c1ccccc1)CNCC2` (stereo not given): the Potency entry is “inactive”.
With `N[C@H]1CONC1=O` the entry was “inactive”.
For `NC1CCN(O)C1=O` (stereo not given), the Potency result was “inactive”.
With `Nc1ccc2c3c(cccc13)C(=O)NC2=O` the entry was “inactive”.
With `CC(N)=NCCCC[C@@H](N)C(=O)O` the entry was “inactive”; with `Oc1ccc(Cn2cc[nH]c2=S)cc1`, “inactive”.
Under `c1ccc2nc(C3=NCCN3)ccc2c1` stands “inactive”; under `CCCc1c(-c2ccc(O)cc2)nn(-c2ccc(O)cc2)c1-c1ccc(O)cc1`, “inactive”.
For `COc1ccc2c(c1)CCC1C2CC[C@@]2(C)C1CC[C@@H]2NCCCCCCN1C(=O)C=CC1=O` (stereo not given in full), the Potency result is “inactive”.
With `Cc1nc(N=Nc2cc(S(=O)(=O)O)c3cc([N+](=O)[O-])cc(S(=O)(=O)O)c3c2)c(COP(=O)(O)O)c(C=O)c1O` the entry was “inactive”; with `O=C(O)c1ccccc1Nc1cccc(OCc2ccc3ccccc3n2)c1`, “inactive”.
Turning to `COc1ccccc1N1CCN(CCCCNC(=O)c2ccc3ccccc3c2)CC1`, the Potency is 4.65 µM (active).
With `COC(=O)[C@H](NC(=O)c1cc(-c2ccccc2)nc2ccccc12)c1ccccc1` the entry was “inactive”; with `CC(N)=O`, “inactive”.
Under `N[C@@H](CCCC(=O)O)C(=O)O` stands “inactive”; under `OCC1NCC(O)C(O)C1O` (stereo not given), “inactive”; under `COc1ccc(C(=O)NCc2cccnc2)cc1C(=O)NCc1cccnc1`, “inactive”.
Regarding `O=C(O)[C@H]1NCCC[C@H]1C(=O)O`, the Potency result is “inactive”.
With `NC(N)=N[C@@H](CCC(=O)O)C(=O)O` the entry was “inactive”; with `NC1C=CC=C(C(=O)O)C1` (stereo not given), “inactive”.
Under `Nc1ncnc2c1ncn2C1CCCC1` stands “inactive”; under `Cn1ccnc1`, “inactive”; under `CC(C)(C)c1cc(/C=C(\C#N)C(N)=S)cc(C(C)(C)C)c1O`, 8.28 µM (active).
